Data on 31 compounds can be found in PubChem BioAssay (NCATS).

The structures appear in SMILES notation. Records with an inconclusive call do not appear. Calls of active or inactive are those of the source. The call rests on the fitted dose curve; in most records, active means well fitted inhibition curve with a large enough effect; inconclusive means small, poorly fitted or top-dose-only effect; inactive means flat fitted curve, though single readings scatter.

The target of the first assay is Phospholipid hydroperoxide glutathione peroxidase GPX4 (Homo sapiens) (UniProt P36969). The assay can be described thus: Primary qHTS Assay for Inhibitors of Recombinant Selenoprotein Glutathione Peroxidase 4 (GPX4) (AID 1845192). Further: nearly all actives have a fitted effect of over 65% in size. The settings on record: recombinant GPX4, GR-coupled NADPH fluorescence, 15 min; series mostly up to 50 µM. The procedure, abridged: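 GR-coupled assay: recombinant GPX4 preincubated 30 min with compound at room temperature; final 200 nM GPX4, 1 mM GSH, 0.5 mM cumene hydroperoxide, 0.5 mM NADPH, 100 nM GR, 0.01% BSA, pH 7.5 Tris. NADPH fluorescence (340/450 nm) read at 0 and 15 min.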
Chain of Phospholipid hydroperoxide glutathione peroxidase GPX4 (Homo sapiens) (P36969 whole entry, looked up): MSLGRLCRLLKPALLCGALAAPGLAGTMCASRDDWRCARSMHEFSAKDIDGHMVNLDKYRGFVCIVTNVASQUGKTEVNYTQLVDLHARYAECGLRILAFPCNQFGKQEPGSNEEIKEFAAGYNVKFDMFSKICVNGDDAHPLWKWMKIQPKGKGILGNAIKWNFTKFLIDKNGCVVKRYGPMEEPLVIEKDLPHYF
For `CCN(CC)CCOCCOC(=O)C1(c2ccccc2)CCCC1`, the result was inactive.
On the same count and under the same terms, for `C[N+](C)(C)CCOC(N)=O` the value was “inactive”; for `CC(C)(C)NCC(O)c1cc(O)cc(O)c1` (centres undefined), “inactive”; for `O=C(O)CN(CCN(CC(=O)O)CC(=O)O)CCN(CC(=O)O)CC(=O)O`, “inactive”.
On the same count and under the same terms, the entry for `NC(N)=NC(=O)Cc1c(Cl)cccc1Cl` is “inactive”; for `Cc1ccc(/C(=C\CN2CCCC2)c2ccccn2)cc1` it is “inactive”.
On the same count and under the same terms, for `Cc1nnc(SCC2=C(C(=O)O)N3C(=O)[C@@H](NC(=O)Cn4cnnn4)[C@H]3SC2)s1` the value was “inactive”; for `COC(=O)[C@@H](N)Cc1ccc(O)c(O)c1`, “inactive”.
As to `CCCOc1ccccc1-c1nc2n[nH]nc2c(=O)[nH]1`, the outcome was inactive.
Take `CNCCCN1c2ccccc2CCc2ccccc21`: the outcome was inactive.
In the case of `Cc1ccc(Cl)c(Nc2ccccc2C(=O)O)c1Cl`, the result was inactive.
The same measure, in the same setting: for `O=C(CCCN1CCC(O)(c2cccc(C(F)(F)F)c2)CC1)c1ccc(F)cc1` the value was “inactive”.
On the same count and under the same terms, the entry for `Cc1nc2ccccn2c(=O)c1CCN1CCC(C(=O)c2ccc(F)cc2)CC1` is “inactive”.
On the same count and under the same terms, the entry for `c1cc(CN2CCCCC2)cc(OCCCNc2nc3ccccc3s2)c1` is “inactive”; for `CN1C[C@H](C(=O)N[C@]2(C)O[C@@]3(O)[C@@H]4CCCN4C(=O)[C@H](Cc4ccccc4)N3C2=O)C[C@@H]2c3cccc4[nH]cc(c34)C[C@H]21` it is “inactive”.
Consider `NC1=NCC2c3ccccc3Cc3ccccc3N12` (centres undefined), for which the result was inactive.
The same measure, in the same setting: the entry for `C[C@]12CCC(=O)C=C1CC[C@@H]1[C@@H]2CC[C@@]2(C)[C@H]1CC[C@]2(O)C(=O)CO` is “inactive”; for `COc1ccc2c(c1OC)C(=O)O[C@@H]2[C@H]1c2c(cc3c(c2OC)OCO3)CCN1C` it is “inactive”; for `OC(CCN1CCCCC1)(c1ccccc1)C1CCCCC1` (centres undefined) it is “inactive”.
On the same count and under the same terms, for `Fc1ccc(C(c2ccc(F)cc2)N2CCN(C/C=C/c3ccccc3)CC2)cc1` the value was “inactive”; for `CNCCC(Oc1ccccc1OC)c1ccccc1` (centres undefined), “inactive”.
In the case of `CN(C)[C@@H]1C(=O)C(C(N)=O)=C(O)[C@@]2(O)C(=O)C3=C(O)c4c(O)ccc(Cl)c4[C@@H](O)[C@H]3C[C@@H]12`, the outcome was inactive.
Same read-out and setting: the entry for `CCNC(=O)N1CCN(CCCC(c2ccc(F)cc2)c2ccc(F)cc2)CC1` is “inactive”; for `CN(C)CC[C@@H](c1ccc(Br)cc1)c1ccccn1` it is “inactive”; for `COC(=O)C1=C(C)NC(C)=C(C(=O)OC(C)(C)CN(C)CCC(c2ccccc2)c2ccccc2)C1c1cccc([N+](=O)[O-])c1` (centres undefined) it is “inactive”.
Still for that read-out and setting: for `COCCCC/C(=N\OCCN)c1ccc(C(F)(F)F)cc1` the value was “inactive”.

Tested on in the next assay: not listed separately
The assay can be described thus: qHTS profiling for inhibitors of Plasmodium falciparum proliferation (AID 504749).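 Further: 0% = DMSO vehicle and full inhibition = artemisinin control; nearly all actives have a fitted effect of over 60% in size.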 The settings on record: P. falciparum in erythrocytes, SYBR Green DNA, 72 h; at 28.7 µM (top of the series); parasite line A. An outline of the steps: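 P. falciparum-infected erythrocytes (0.3% parasitemia, 2.5% hematocrit) incubated with compound 72 h at 37 C, 5% CO2. Parasite DNA detected by SYBR Green after lysis, overnight at room temperature; normalised to 0.29 uM artemisinin and DMSO.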
For `C[N+](C)(C)CCOC(N)=O`, the activity, negative = inhibition was 16.8% (inactive).
The same measure, in the same setting: the figure for `O=C(O)CN(CCN(CC(=O)O)CC(=O)O)CCN(CC(=O)O)CC(=O)O` is 7.8% (inactive); for `Cc1nnc(SCC2=C(C(=O)O)N3C(=O)[C@@H](NC(=O)Cn4cnnn4)[C@H]3SC2)s1` it is 11.1% (inactive); for `CCC(=O)c1ccc2c(c1)N(CCCN(C)C)c1ccccc1S2` it is -23.2% (inactive).
On the same count and under the same terms, the figure for `CCCOc1ccccc1-c1nc2n[nH]nc2c(=O)[nH]1` is -3.13% (inactive); for `Cc1ccc(Cl)c(Nc2ccccc2C(=O)O)c1Cl` it is -0.156% (inactive); for `Cc1nc2ccccn2c(=O)c1CCN1CCC(C(=O)c2ccc(F)cc2)CC1` it is -18.1% (inactive).
Still for that read-out and setting: for `CN(C)CC/C=C1\c2ccccc2COc2ccccc21` the value was 0.213% (inactive); for `CCCCNc1c(C(=O)OCC)c(C)nc2c1cnn2CC`, 2.9% (inactive); for `NC1=NCC2c3ccccc3Cc3ccccc3N12` (centres undefined), -23% (inactive).
In the case of `CN1CCN(CC(=O)N2c3ccccc3C(=O)Nc3cccnc32)CC1`, the activity, negative = inhibition is -7.56% (inactive).
On the same count and under the same terms, for `C[C@]12CCC(=O)C=C1CC[C@@H]1[C@@H]2CC[C@@]2(C)[C@H]1CC[C@]2(O)C(=O)CO` the value was -9.28% (inactive); for `OC(CCN1CCCCC1)(c1ccccc1)C1CCCCC1` (centres undefined), -22% (inactive); for `CNCCC(Oc1ccccc1OC)c1ccccc1` (centres undefined), 3.02% (inactive).
Same read-out and setting: the figure for `CN(C)CC[C@@H](c1ccc(Br)cc1)c1ccccn1` is -5.21% (inactive); for `COCCCC/C(=N\OCCN)c1ccc(C(F)(F)F)cc1` it is -21.1% (inactive); for `CCc1cccc(N(C)C(N)=Nc2cccc3ccccc23)c1` it is -26.1% (inactive).

The assay is the same for the next values; noted with them: P. falciparum in erythrocytes, SYBR Green DNA, 72 h; at 28.7 µM (top of the series); parasite line B.
In the case of `C[N+](C)(C)CCOC(N)=O`, the activity, negative = inhibition was 9.29% (inactive).
As to `O=C(O)CN(CCN(CC(=O)O)CC(=O)O)CCN(CC(=O)O)CC(=O)O`, the activity, negative = inhibition was -1.15% (inactive).
For `Cc1nnc(SCC2=C(C(=O)O)N3C(=O)[C@@H](NC(=O)Cn4cnnn4)[C@H]3SC2)s1`, the activity, negative = inhibition is 2.94% (inactive).
Still for that read-out and setting: for `CCC(=O)c1ccc2c(c1)N(CCCN(C)C)c1ccccc1S2` the value was -3.51% (inactive); for `COC(=O)[C@@H](N)Cc1ccc(O)c(O)c1`, -10.7% (inactive).
Same read-out and setting: the figure for `CCCOc1ccccc1-c1nc2n[nH]nc2c(=O)[nH]1` is 3.38% (inactive); for `Cc1ccc(Cl)c(Nc2ccccc2C(=O)O)c1Cl` it is -3.06% (inactive).
On the same count and under the same terms, for `Cc1nc2ccccn2c(=O)c1CCN1CCC(C(=O)c2ccc(F)cc2)CC1` the value was 11.2% (inactive); for `CN(C)CC/C=C1\c2ccccc2COc2ccccc21`, 6.5% (inactive); for `CCCCNc1c(C(=O)OCC)c(C)nc2c1cnn2CC`, -6.97% (inactive).
In the case of `CN1CCN(CC(=O)N2c3ccccc3C(=O)Nc3cccnc32)CC1`, the activity, negative = inhibition is -8.28% (inactive).
Still for that read-out and setting: for `C[C@]12CCC(=O)C=C1CC[C@@H]1[C@@H]2CC[C@@]2(C)[C@H]1CC[C@]2(O)C(=O)CO` the value was 20.5% (inactive).
As for `OC(CCN1CCCCC1)(c1ccccc1)C1CCCCC1` (centres undefined), the activity, negative = inhibition is -4.19% (inactive).
Same read-out and setting: for `CNCCC(Oc1ccccc1OC)c1ccccc1` (centres undefined) the value was -7.17% (inactive); for `CN(C)CC[C@@H](c1ccc(Br)cc1)c1ccccn1`, 2.6% (inactive).
On the same count and under the same terms, the figure for `CCc1cccc(N(C)C(N)=Nc2cccc3ccccc23)c1` is -10.7% (inactive).
